According to PubChem BioAssay (NCATS):
Results filed as inconclusive are left out. The source made the active and inactive calls. Calls follow the shape of the dose curve; as a rule, active = well fitted cell-killing curve with a large enough effect; inconclusive = small, poorly fitted or top-dose-only effect, or effect the other way; inactive = no such curve, though single readings can be large or run the other way. Starred links: 1 amine or outer side, 2 acyl side, 3 side chain; linkers in the order of their positions; H or OH if unused. Positions of bridges follow the written chain, without caps; N, C: chain ends. Non-standard residues stand in square brackets, D forms with d. Residues, ends and D or L forms follow the SMILES beside them. Chains are numbered I, II in the order given. Actinocin(9to1) = Cc1c2oc3c(C)ccc(C(=O)[*:1])c3nc-2c(C(=O)[*:2])c(N)c1=O; NMeV = CN[CH](C(=O)O)C(C)C; Sar = CNCC(=O)O

Assay: Quantitative High-Throughput drug screen in 47 multiple myeloma cell lines against the NCATS MIPE library collection: RPMI8226_ATCC cell viability assay (AID 1919871); also: nearly all actives have a fitted effect of over 30% in size
Settings: RPMI8226 myeloma viability, CellTiter-Glo ATP luminescence, 48 h; series mostly up to 45.8 µM
Description: PI: Beverly A. Mock Ph.D.
Laboratory of Cancer Biology and Genetics,
Center for Cancer Research, National Cancer Institute,
National Institute of Health, Bethesda, Maryland
Drug resistance and disease progression are common in multiple myeloma (MM) patients, underscoring the need for new therapeutic combinations. […] We hypothesized that effective combinations would reduce MYC expression and enhance p16 activity. […] These preclinical data identify potentially useful drug combinations for evaluation in drug-resistant MM and reveal potential mechanisms of combined drug sensitivity.
Described herein is the primary MIPE qHTS used to cherrypick compounds. Validated compounds were then further tested for potential synergistic activiy.
[1] Peat TJ, Gaikwad SM, Dubois W, Gyabaah-Kessie N, Zhang S, Gorjifard S, Phyo Z, Andres M, Hughitt VK, Simpson RM, Miller MA, Girvin AT, Taylor A, Williams D, D'Antonio N, Zhang Y, Rajagopalan A, Flietner E, Wilson K, Zhang X, Shinn P, Klumpp-Thomas C, McKnight C, Itkin Z, Chen L, Kazandijian D, Zhang J, Michalowski AM, Simmons JK, Keats J, Thomas CJ, Mock BA. Drug combinations identified by high-throughput screening promote cell cycle transition and upregulate Smad pathways in myeloma. Cancer Lett. 2023 Aug 1;568:216284. doi: 10.1016/j.canlet.2023.216284. Epub 2023 Jun 24. PMID: 37356470; PMCID: PMC10408729.
SEQUENCE No. (e.g., 1, 2, 3, etc.); […] (e.g., Cells, Incubation, Reagent, etc.); VALUE and DESCRIPTION.
1; Cells; 5 uL; white, solid bottom 1536-well Greiner assay plate.
2; Compounds; 23 nL; Kalypsis pin tool (Wako USA) equipped with a 1536-well pin head to transfer to the assay plates.
3; Incubation; 48 hours; 37C incubation.
4; Reagent;5uL; CellTiter Glo (Promega).
5; Detector; 425V; Luminescence; Viewlux PerkinElmer.
NOTES (numbers refer to Sequence numbers above)
1. The cell-based screening methods employed in this study were like those previously published. Briefly, the corresponding myeloma cell lines were screened in 1,536-well plates with 500 cells, 5-uL per well for inhibition of cell viability (assessed by measuring ATP levels with CellTiterGlo).
2. NCATS MIPE 4.0 library of approved and investigational drugs were added using the Kalypsis pin tool. Wells treated with DMSO only for 100% viability and media only for 0% viability were used as controls.
3. The assay plates were covered and incubated for 48 hours in a 37C, 5% CO2 incubator with controlled humidity.
4. After 48 hours, CellTilter-GloTM luminescent substrate mix (Promega) reagent was added to the assay plate and plates we incubated for 5 min at room temperature.
5. Signal was measured as median relative luminescence units on a ViewLux (PerkinElmer) multiplate reader.
[1] Heske CM, Davis MI, Baumgart JT, Wilson K, Gormally MV, Chen L, Zhang X, Ceribelli M, Duveau DY, Guha R, Ferrer M, Arnaldez FI, Ji J, Tran HL, Zhang Y, Mendoza A, Helman LJ, Thomas CJ. Matrix Screen Identifies Synergistic Combination of PARP Inhibitors and Nicotinamide Phosphoribosyltransferase (NAMPT) Inhibitors in Ewing Sarcoma. Clin Cancer Res. 2017 Dec 1;23(23):7301-7311. doi: 10.1158/1078-0432.CCR-17-1121. Epub 2017 Sep 12. PMID: 28899971; PMCID: PMC6636827.
Potency is read from the fitted curve at half-maximal effect.

SMILES	Potency
O=[N+]([O-])c1cn2c(n1)OC[C@@H](OCc1ccc(OC(F)(F)F)cc1)C2	inactive
CCCc1nc(C(C)(C)O)c(C(=O)O)n1Cc1ccc(-c2ccccc2-c2nn[nH]n2)cc1	inactive
O=C1c2c(O)cccc2[C@@H]([C@@H]2O[C@H](CO)[C@@H](O)[C@H](O)[C@H]2O)c2cc(CO)cc(O)c21	inactive
N#Cc1cc(NC(=O)Nc2nnc(-c3ccncc3)s2)ccc1-c1cn[nH]c1	inactive
CC(C=CC(=O)NO)=C[C@@H](C)C(=O)c1ccc(N(C)C)cc1	0.332 µM (active)
N#Cc1ccc(COC[C@H]2O[C@@H](n3c(NCc4ccc(Cl)c(Cl)c4)nc4c(N)ncnc43)[C@@H](O)[C@@H]2O)cc1	5.26 µM (active)
O=C(Nc1cc2cc[nH]c2cn1)c1ccccc1	13.2 µM (active)
COc1cc(C(C)C)c(Oc2cnc(NC(CO)CO)nc2N)cc1I	3.32 µM (active)
CC[C@H]1OC(=O)[C@H](C)[C@@H](O[C@H]2C[C@@](C)(OC)[C@@H](O)[C@H](C)O2)[C@H](C)[C@@H](O[C@@H]2O[C@@H](C)C[C@H](N(C)C)[C@@H]2O)[C@](C)(O)C[C@@H](C)C(=O)[C@H](C)[C@@H](O)[C@]1(C)O	inactive
COc1cccc2c1C(=O)c1c(O)c3c(c(O)c1C2=O)C[C@@](O)(C(=O)CO)C[C@H]3O[C@H]1C[C@H](N)[C@H](O)[C@H](C)O1	0.235 µM (active)
COC[C@H](NC(=O)c1cnc(C)s1)C(=O)N[C@@H](COC)C(=O)N[C@@H](Cc1ccccc1)C(=O)[C@@]1(C)CO1	0.187 µM (active)
COc1cc([C@@H]2c3cc4c(cc3[C@H](O)[C@H]3COC(=O)[C@@H]23)OCO4)cc(OC)c1OC	0.469 µM (active)
CCOC(=O)[C@@H](N)Cc1ccc(-c2cc(O[C@H](c3ccc(Cl)cc3-n3ccc(C)n3)C(F)(F)F)nc(N)n2)cc1	20.9 µM (active)
O=C(O)C=Cc1ccc(Cn2ccnc2)cc1	inactive
COc1ccc(S(=O)(=O)Nc2cc(-c3c(O)ccc4ccccc34)c(O)c3ccccc23)cc1	23.5 µM (active)
C=Cc1c(C)c2cc3nc(cc4[nH]c(cc5nc(cc1[nH]2)C(C)=C5CCC(=O)O)c(CCC(=O)OC)c4C)[C@@]1(C)C3=CC=C(C(=O)OC)[C@H]1C(=O)OC	0.935 µM (active)
Cc1cc(C(=O)NOCCO)c(Nc2ccc(I)cc2F)n(C)c1=O	inactive
CC(C)N1[N]C(=C2C=c3cc(O)ccc3=N2)c2c(N)ncnc21	0.0418 µM (active)
CC(=O)OC[C@@H]1O[C@@H](n2ccc(=O)[nH]c2=O)[C@H](OC(C)=O)[C@H]1OC(C)=O	inactive
Cn1cnc2c(F)c(Nc3ccc(Br)cc3F)c(C(=O)NOCCO)cc21	inactive

SMILES	Potency
Cc1c2oc3c(C)ccc(C(=O)NC4C(=O)NC(C(C)C)C(=O)N5CCCC5C(=O)N(C)CC(=O)N(C)C(C(C)C)C(=O)OC4C)c3nc-2c(C(=O)NC2C(=O)NC(C(C)C)C(=O)N3CCCC3C(=O)N(C)CC(=O)N(C)C(C(C)C)C(=O)OC2C)c(N)c1=O (stereo not given) (I: TVP[Sar][NMeV] / II: TVP[Sar][NMeV]; ester I:1-I:C, II:1-II:C; linker I:N-II:N via Actinocin(9to1); configuration not given here)	inactive
COc1cc(O)c2c(c1)C1OC1C[C@H](O)[C@H](O)C(=O)C=CC[C@H](C)OC2=O (stereo not given in full)	3.72 µM (active)
CCCCCN=C(N)NN=Cc1c[nH]c2ccc(OC)cc12	14.8 µM (active)
C[C@H](CCC(=O)O)[C@H]1CCC2C3C[C@H](O)[C@@H]4C[C@H](O)CC[C@]4(C)C3CC[C@@]21C (stereo not given in full)	inactive
c1cc(N[C@@H]2CCNC2)nc(-c2cnc3ccc(-c4cn[nH]c4)cn23)c1	inactive
Cc1ncc(-c2ccnc(Nc3ccc(S(C)(=O)=O)cc3)n2)n1C(C)C	5.9 µM (active)
Cn1cc(CNCC2CCN(c3ncc(C(=O)NO)cn3)CC2)c2ccccc21	0.0662 µM (active)
CC(N[C@H]1CCCC[C@H]1NC(=O)c1ccc(Cl)cc1)c1cccc2ccccc12 (stereo not given in full)	inactive
COc1ccc(C(C)=O)c(O)c1	inactive
C=C1C[C@@]2(O)O[C@@]3(C[C@H]2C(C)C)[C@H](C)CC[C@H]13	inactive
COc1cc(C=CC(=O)CC(=O)C=Cc2ccc(O)c(OC)c2)ccc1O	30.3 µM (active)
COc1ccc(C=Cc2cc(OC)c(OC)c(OC)c2)cc1NC(=O)[C@H](N)CO	0.0264 µM (active)
CCOC(=O)[C@H](CCc1ccccc1)N[C@@H](C)C(=O)N1[C@@H](C(=O)O)C[C@H]2CCC[C@@H]21	20.9 µM (active)
O=C(O)CCCCCC(=O)NN=C1CCCC1	inactive
CC(=O)N[C@H]1[C@@H]([C@H](O)[C@H](O)CO)OC(C(=O)O)=C[C@@H]1N=C(N)N	inactive
O=C(Nc1cccc(Nc2ncc(Br)c(NCCc3cnc[nH]3)n2)c1)N1CCCC1	18.7 µM (active)
CN(C)c1ccc(C(=O)NCCCCCCC(=O)NO)cc1	1.87 µM (active)
CN(C)CC(=O)N1CCC(c2ccc(NC(=O)c3ncc(C#N)[nH]3)c(C3=CCCCC3)c2)CC1	inactive
C[C@@H](Oc1ccc2[nH]nc(C=Cc3cnn(CCO)c3)c2c1)c1c(Cl)cncc1Cl	1.32 µM (active)
CC(=O)NCC(=O)N1[C@H]2CC[C@H]1c1cc(Nc3ncc(C(F)(F)F)c(NC4CCC4)n3)ccc12	5.9 µM (active)
